In PubChem BioAssay (EPA / NIEHS):
The source made the active and inactive calls. Rule for the calls: active = hit-call score of the fitted dose curve at least 0.9, where 1 is the maximum; inactive = score below 0.9.

Tests used:
[1] = read-out: Macrophage colony-stimulating factor (MCSF), CSF1 (gene 1435); experiment: BSK_hDFCGF_MCSF: BioMAP Diversity Plus: hDFCGF Assay for Macrophage colony-stimulating factor (MCSF) Biomarker Activity (AID 2283060); details: primary human foreskin fibroblasts; actives raise or lower the signal
How it was run: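 M-CSF levels, determined by ELISA, are taken at 24 h after dosing human skin fibroblasts. Responses in either direction are fitted with DMSO serving as the baseline.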

[2] = BSK_hDFCGF_SRB: Viability Assessment in the BioMAP Diversity Plus: hDFCGF Assay (AID 2283061); details: primary human foreskin fibroblasts;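 note: cells exposed to compound for 24 h before the read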
How it was run: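 Cells were dosed with test chemical, cultured 24 h, fixed with 10% TCA, then stained with 0.1% SRB and read at 560 nm. The fibroblasts were human foreskin primary cells, and DMSO served as baseline.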

[3] = read-out: TIMP metallopeptidase inhibitor 1 (TIMP1), TIMP1 (gene 7076); experiment: BSK_hDFCGF_TIMP1: BioMAP Diversity Plus: hDFCGF Assay for TIMP metallopeptidase inhibitor 1 (TIMP1) Biomarker Activity (AID 2283062); details: primary human foreskin fibroblasts; actives raise or lower the signal
How it was run: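 Fibroblasts from human foreskin are treated with test chemical and harvested at 24 h. TIMP-1 is quantified by ELISA, and gain or loss of signal is scored against DMSO.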

[4] = read-out: Monokine induced gamma interferon (MIG), CXCL9 (gene 4283); experiment: BSK_hDFCGF_MIG: BioMAP Diversity Plus: hDFCGF Assay for Monokine induced gamma interferon (MIG) Biomarker Activity (AID 2283063); details: primary human foreskin fibroblasts; actives raise or lower the signal
How it was run: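 MIG signal, determined by ELISA, reflects 24 h chemical exposure of human skin primary fibroblasts. DMSO serves as negative control and baseline.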

[5] = read-out: Matrix Metallopeptidase 1 (MMP1), MMP1 (gene 4312); experiment: BSK_hDFCGF_MMP1: BioMAP Diversity Plus: hDFCGF Assay for Matrix Metallopeptidase 1 (MMP1) Biomarker Activity (AID 2283064); details: primary human foreskin fibroblasts; actives raise or lower the signal
How it was run: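 hDFCGF primary fibroblasts (human foreskin); chemical added; 24 h; MMP1 by ELISA; bidirectional fit vs DMSO.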

[6] = read-out: Plasminogen activator inhibitor-1 (PAI1), SERPINE1 (gene 5054); experiment: BSK_hDFCGF_PAI1: BioMAP Diversity Plus: hDFCGF Assay for Plasminogen activator inhibitor-1 (PAI1) Biomarker Activity (AID 2283066); details: primary human foreskin fibroblasts; actives raise or lower the signal
How it was run: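 Human foreskin fibroblast primary cells, 24 h chemical exposure; PAI-1 measured by ELISA. Bidirectional fitting relative to DMSO; parallel cultures stained with SRB for total protein to flag overt cytotoxicity.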

[7] = read-out: Intercellular Adhesion Molecule 1 (ICAM1), ICAM1 (gene 3383); experiment: BSK_KF3CT_ICAM1: BioMAP Diversity Plus: KF3CT Assay for Intercellular Adhesion Molecule 1 (ICAM1) Biomarker Activity (AID 2283067); details: primary human keratinocytes with fibroblasts; actives raise or lower the signal
How it was run: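 Dose the keratinocyte/fibroblast co-culture, wait 24 h, measure ICAM-1 by ELISA, then fit increases or decreases against DMSO. Cytotoxicity is checked in parallel cultures by SRB total-protein staining.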

[8] = read-out: Interferon-gamma inducible Protein 10 (IP10), CXCL10 (gene 3627); experiment: BSK_KF3CT_IP10: BioMAP Diversity Plus: KF3CT Assay for Interferon-gamma inducible Protein 10 (IP10) Biomarker Activity (AID 2283068); details: primary human keratinocytes with fibroblasts; actives raise or lower the signal
How it was run: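 In a primary skin co-culture of keratinocytes and fibroblasts, IP-10 is quantified by ELISA at 24 h after dosing. SRB staining of parallel wells monitors overt toxicity. Curves are fitted both directions against DMSO.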

[9] = BSK_KF3CT_SRB: Viability Assessment in the BioMAP Diversity Plus: KF3CT Assay (AID 2283069); details: primary human keratinocytes with fibroblasts;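 note: fitted for both signal gain and loss against DMSO baseline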
How it was run: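 Keratinocytes co-cultured with foreskin fibroblasts (human primary); chemical added, 24 h; fix 10% TCA, stain 0.1% SRB, A560. Bidirectional fit vs DMSO.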

[10] = read-out: Interleukin-1 alpha (IL1a), IL1A (gene 3552); experiment: BSK_KF3CT_IL1a: BioMAP Diversity Plus: KF3CT Assay for Interleukin-1 alpha (IL1a) Biomarker Activity (AID 2283070); details: primary human keratinocytes with fibroblasts; actives raise or lower the signal
How it was run: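 Chemicals were dosed onto co-cultured human keratinocytes and foreskin fibroblasts, IL-1a was quantified by ELISA at 24 h, and activity was fitted in both directions relative to DMSO controls.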

[11] = read-out: Transforming growth factor beta 1 (TGFb1), TGFB1 (gene 7040); experiment: BSK_KF3CT_TGFb1: BioMAP Diversity Plus: KF3CT Assay for Transforming growth factor beta 1 (TGFb1) Biomarker Activity (AID 2283072); details: primary human keratinocytes with fibroblasts; actives raise or lower the signal
How it was run: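 Human keratinocyte/foreskin fibroblast co-culture; TGF-b1 measured by ELISA 24 h after dosing, fitted bidirectionally versus DMSO. Cytotoxicity checked in parallel cultures by total protein (SRB staining, 560 nm).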

[12] = read-out: C-C motif chemokine 2 (Homo sapiens) (UniProt P13500); experiment: BSK_KF3CT_MCP1: BioMAP Diversity Plus: KF3CT Assay for Monocyte Chemoattractant Protein 1 (MCP1/CCL2) Biomarker Activity (AID 2283073); details: primary human keratinocytes with fibroblasts; actives raise or lower the signal
How it was run: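 Keratinocytes and foreskin fibroblasts were co-cultured, dosed with chemical, and sampled 24 h later. MCP-1 was quantified by ELISA, and the endpoint was analyzed with bidirectional fitting using DMSO as negative control.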

[13] = read-out: Matrix Metallopeptidase 9 (MMP9), MMP9 (gene 4318); experiment: BSK_KF3CT_MMP9: BioMAP Diversity Plus: KF3CT Assay for Matrix Metallopeptidase 9 (MMP9) Biomarker Activity (AID 2283074); details: primary human keratinocytes with fibroblasts; actives raise or lower the signal
How it was run: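 Human keratinocyte/foreskin fibroblast co-culture; compound added; 24 h; MMP-9 by ELISA; bidirectional fit vs DMSO baseline.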

[14] = read-out: urokinase plasminogen activator (uPA), PLAU (gene 5328); experiment: BSK_KF3CT_uPA: BioMAP Diversity Plus: KF3CT Assay for urokinase plasminogen activator (uPA) Biomarker Activity (AID 2283075); details: primary human keratinocytes with fibroblasts; actives raise or lower the signal
How it was run: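 ELISA readout of uPA, analyzed for signal gain or loss relative to DMSO, from a human primary keratinocyte–foreskin fibroblast co-culture measured 24 h after chemical treatment.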

[15] = read-out: CD40, CD40 (gene 958); experiment: BSK_LPS_CD40: BioMAP Diversity Plus: LPS Assay for CD40 Biomarker Activity (AID 2283076); details: primary human HUVEC with PBMC; actives raise or lower the signal
How it was run: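 CD40 signal, measured by ELISA, is fitted in both directions relative to DMSO vehicle. The system is an LPS-driven human vascular primary co-culture of endothelial cells and PBMC, sampled 24 h after compound addition.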

[16] = read-out: E-selectin (Homo sapiens) (UniProt P16581); experiment: BSK_LPS_Eselectin: BioMAP Diversity Plus: LPS Assay for Eselectin Biomarker Activity (AID 2283077); details: primary human HUVEC with PBMC; actives raise or lower the signal
How it was run: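 Signal of E-selectin, detected by ELISA, served as the endpoint; cells were umbilical vein endothelium with PBMC, read 24 h after treatment. DMSO defined baseline, and both increases and decreases were fitted.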

[17] = read-out: Interleukin-8 (IL8), CXCL8 (gene 3576); experiment: BSK_LPS_IL8: BioMAP Diversity Plus: LPS Assay for Interleukin-8 (IL8) Biomarker Activity (AID 2283078); details: primary human HUVEC with PBMC; actives raise or lower the signal
How it was run: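 Endothelial cells and PBMC from human donors are co-cultured, treated with chemicals and LPS, then assayed for IL-8 by ELISA after 24 h. Parallel SRB staining (0.1% SRB after 10% TCA fixation, 560 nm) flags cytotoxicity.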

[18] = BSK_LPS_SRB: Viability Assessment in the BioMAP Diversity Plus: LPS Assay (AID 2283079); details: primary human HUVEC with PBMC;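 note: total protein by sulforhodamine B absorbance as a cytotoxicity measure; measured one day after compound addition; fitted in both directions against DMSO so loss or gain of signal counts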
How it was run: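 Overt cytotoxicity was gauged by sulforhodamine B total-protein staining in a primary human vascular endothelial and mononuclear cell co-culture 24 h post-dosing. Activity was fitted in both directions relative to DMSO.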

[19] = read-out: TIMP metallopeptidase inhibitor 2 (TIMP2), TIMP2 (gene 7077); experiment: BSK_KF3CT_TIMP2: BioMAP Diversity Plus: KF3CT Assay for TIMP metallopeptidase inhibitor 2 (TIMP2) Biomarker Activity (AID 2283071); details: primary human keratinocytes with fibroblasts; actives raise or lower the signal
How it was run: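 Co-culture of human primary keratinocytes and foreskin fibroblasts, measured 24 h after chemical dosing. TIMP-2 quantified by ELISA and fitted in both directions relative to DMSO. Cytotoxicity checked in parallel cultures by SRB total-protein staining.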

[20] = read-out: Vascular cell adhesion molecule 1 (VCAM1), VCAM1 (gene 7412); experiment: BSK_hDFCGF_VCAM1: BioMAP Diversity Plus: hDFCGF Assay for Vascular cell adhesion molecule 1 (VCAM1) Biomarker Activity (AID 2283065); details: primary human foreskin fibroblasts; actives raise or lower the signal
How it was run: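 Cells are dosed, cultured for 24 h, then VCAM-1 is quantified by ELISA; signal increases and decreases are both fitted relative to DMSO.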

Measured: outcome

E-selectin (Homo sapiens), sequence (P16581 whole entry, looked up): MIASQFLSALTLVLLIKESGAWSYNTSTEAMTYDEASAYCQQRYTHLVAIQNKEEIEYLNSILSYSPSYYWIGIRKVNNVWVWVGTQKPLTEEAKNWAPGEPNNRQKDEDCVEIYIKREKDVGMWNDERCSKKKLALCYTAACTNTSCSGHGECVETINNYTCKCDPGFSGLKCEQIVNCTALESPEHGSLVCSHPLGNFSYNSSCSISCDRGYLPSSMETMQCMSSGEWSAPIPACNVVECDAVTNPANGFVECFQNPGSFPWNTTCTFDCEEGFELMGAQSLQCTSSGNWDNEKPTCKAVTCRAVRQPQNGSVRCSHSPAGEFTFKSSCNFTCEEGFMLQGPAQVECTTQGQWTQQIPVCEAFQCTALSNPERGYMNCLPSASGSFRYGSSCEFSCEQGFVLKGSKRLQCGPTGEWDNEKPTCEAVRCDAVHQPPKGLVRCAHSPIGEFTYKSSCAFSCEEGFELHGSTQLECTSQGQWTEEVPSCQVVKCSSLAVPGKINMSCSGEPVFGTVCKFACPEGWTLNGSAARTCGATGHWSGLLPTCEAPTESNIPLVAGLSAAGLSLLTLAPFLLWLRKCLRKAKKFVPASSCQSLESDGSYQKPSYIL

C=CCOC(=O)c1ccccc1C(=O)OCC=C
not listed: [19] | [20]
inactive: all other assays above

C[C@]12C=CC(=O)C=C1CC[C@@H]1[C@@H]2C(=O)C[C@@]2(C)[C@H]1CC[C@]2(O)C(=O)CO
not listed: [19] | [20]
inactive: all other assays above

COc1cc(S(=O)(=O)O)c(C)cc1N=Nc1c(O)ccc2cc(S(=O)(=O)O)ccc12
not listed: [19] | [20]
inactive: all other assays above

CCCCCC(=O)O
not listed: [3] | [5] | [20]
inactive: all other assays above

O=C(OCCCCCOC(=O)c1ccccc1)c1ccccc1
not listed: [2] | [9] | [19] | [20]
inactive: all other assays above

Cc1cc(=O)[nH]c(=S)[nH]1
not listed: [2]
inactive: all other assays above

CC(CO)OC(C)CO (stereo not given) (tested in a mixture with another compound)
not listed: [3]
inactive: all other assays above
